# Shown are actives, neighbours in structure and some others; about 7.9% of the full set was active somewhere.
# MCF10A rerep: DNA re-replication induction in MCF 10a cells. MCF 10A DNA re-replication, Hoechst nuclear intensity, 48 h. actives 2.9% (n = 350,000). Potency, µM (titrated, usually from 46.1 µM), for the others: at the top dose activity, positive = re-replication, usual class: activators. AID 624296; also: % of control where 0% means no effect; nearly all actives have a fitted effect of over 50% in size
# KB-V1 MDR tox: KB-V1 MDR subline cytotoxicity | KB-V1 MDR cells viability, CellTiter-Glo, 72 h | Potency, µM (highest dose often 46.1 µM), actives largely listed as cytotoxic | actives 3.4% (n = 400,000); also: % is scaled to controls: 0 for no effect and ±100 for the full control effect; nearly all actives have a fitted effect of over 60% in size
#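 Cytotoxicity via CellTiter-Glo luminescence after 72 h compound exposure at 37 degrees C. Cells: drug-selected KB-V1 line, DMEM phenol-red free plus 10% FBS. Compounds tested at multiple concentrations; normalized data fitted to concentration-effect curves.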
# SW480 rereplic: inducers of DNA re-replication in SW480 colon cancer cells; SW480 DNA re-replication, Hoechst DNA content imaging, 48 h; AID 624297; actives 1.8% (n = 340,000); Potency, µM (titrated, usually from 46.1 µM), without a hit: at the top dose re-replication activation, most hits filed as activators; also: % of control where 0% means no effect; nearly all actives have a fitted effect of over 55% in size
#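 SW480 cells exposed to compounds for 48 hr at 37 C, 5% CO2, then Hoechst-stained 40 min. Nuclear DNA content imaged by fluorescence scanning (405 nm excitation, 500-530 nm emission); re-replication scored as increased high-intensity nuclei.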
# HT1080 IDH1KD tx: HT-1080 IDH1 knockdown cell toxicity (counter line). Potency, µM (series often up to 46.1 µM), inactives show top-dose activity, negative = toxicity, usual class: cytotoxic. actives 2% (n = 360,000). HT-1080 IDH1 knockdown viability, ATP luminescence, 48 h. AID 686971;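 also: 0% = DMSO wells and -100% = cell-free medium wells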
#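 Using the IDH1-knockdown HT-1080 line run in the same batch and compound series as the NT line, viability after 48 h at 37 °C was determined by CellTiter-Glo luminescence and expressed as % activity.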
# HT1080NT lethal: kills 2HG-producing HT-1080-NT fibrosarcoma cells; HT-1080-NT fibrosarcoma viability, CellTiter-Glo ATP luminescence, 48 h; Potency, µM (highest dose often 46.1 µM), for inactives: at the highest dose activity, negative = less viability, hits mostly cytotoxic; actives 1.6% (n = 360,000);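 also: NT is the 2HG producing partner of a matched IDH1 knockdown line; 0% = DMSO-treated cells and -100% = media-only wells without cells; nearly all actives have a fitted effect of over 55% in size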
#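 HT-1080-NT; 750 cells/well; 5% FBS RPMI; 48 h compound, 37 degrees C; CellTiter-Glo luminescence; curve fitting and curve-class assignment.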
# KB-3-1 cytotox: KB-3-1 parental cell cytotoxicity; KB-3-1 viability, CellTiter-Glo ATP luminescence, 72 h; Potency, µM (highest dose often 46.1 µM), most hits filed as cytotoxic; actives 1.4% (n = 400,000); AID 1347075; also: % is scaled to controls: 0 for no effect and ±100 for the full control effect; nearly all actives have a fitted effect of over 60% in size
#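 Cytotoxicity measured as CellTiter-Glo luminescence after 72 h at 37 C. Compound titrations were pinned onto drug-naive KB-3-1 parental adenocarcinoma cells grown in DMEM with 10% FBS, and normalized data fitted to concentration-response curves.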
# Numbers without * were called inactive; i = inactive; u = inconclusive; x = no result shown; [ ] = dose if it differs, or a comment. Calls follow the shape of the dose curve; as a rule, active = well fitted curve in the direction sought with a large enough effect; inconclusive = small, poorly fitted or top-dose-only effect, or another doubt; inactive = no such curve, though single readings can be large; an effect the other way counts as inactive or inconclusive. Potency is read from the fitted curve at half-maximal effect.
SMILES,MCF10A rerep,KB-V1 MDR tox,SW480 rereplic,HT1080 IDH1KD tx,HT1080NT lethal,KB-3-1 cytotox
Brc1ccccc1-c1nnc2sc(-c3ccc4c(c3)OCCO4)nn12,6.5µM*,u,u,x,x,i
O=C(NCc1ccccn1)c1cc(-c2ccncc2)nc2ccccc12,3%,i,3%,-3%,5%,i
COc1ccc(C(=O)/C=C2/C(=O)Nc3ccccc32)c(OC)c1,23µM*,u,u,23µM*,18µM*,u
CC(C(Sc1ccccc1N)c1ccccc1)[N+](=O)[O-] (stereo not given),u,i,10%,u,u,12µM*
Cc1ccc(NC(=O)c2ccc(=O)n(CC(=O)Nc3ccccc3)n2)cc1,-2%,i,0%,2%,11%,i
C#C[C@]1(O)CCC2C3CCC4=CC(=O)CC[C@@H]4C3CC[C@@]21C (stereo not given in full),-4%,2.9µM*,-6%,0%,12%,u
CN1CCN(C=NC2=NN(c3cccc(C(F)(F)F)c3)CC2)CC1,6%,10µM*,-3%,-19%,-3%,u
COc1ccc([C@H]2CC(=O)C=C(c3ccc(OC)cc3OC)C2)cc1,u,1.5µM*,13µM*,2.1µM*,2.3µM*,0.82µM*
CC(=O)c1cccc(NS(=O)(=O)c2cc(-c3cnc(C4CC4)o3)ccc2C)c1,u,u,-11%,23µM*,21µM*,u
Cc1ccc(Cc2c(C3CCCCC3)nc3ccc(C)cn23)cc1,x,i,x,u,u,i
Cc1ccccc1C(=O)N1CCN(c2ccc(NC(=O)c3ccc4c(c3)OCCO4)cc2)CC1,16µM*,8.2µM*,-8%,-10%,u,u
CN(CC(=O)Nc1ccc(Cl)c(C(F)(F)F)c1)C(=O)c1ccc(OCC2CCCO2)cc1 (stereo not given),14%,7.3µM*,11%,u,-15%,u
CCN1CCN(C(=O)c2ccc3c(c2)N(Cc2cc(C)ccc2C)C(=O)c2ccccc2S3=O)CC1 (stereo not given),x,i,x,x,x,i
CCCOc1ccc2c(CC)cc(=O)oc2c1C,10%,13µM*,8%,0%,5%,i
Cc1nn(-c2ccccc2)c2nc(C(Cl)(Cl)Cl)[nH]c(=O)c12,4%,i,3%,-13%,-18%,i
COc1ccc(NC(C)C(=O)Nc2ccc(C(C)(C)C)cc2)cc1Cl (stereo not given),16µM*,i,12%,u,u,i
CN(Cc1cn(C)c2ccccc12)C(=S)Nc1cc(F)cc(F)c1,-65%,18µM*,-57%,0%,1%,u
CCOc1ccccc1N1CCN(C2=C(NS(=O)(=O)c3cccs3)C(=O)c3ccccc3C2=O)CC1,23µM*,u,24%,u,u,u
Cc1ccc(C(=O)CSc2nnc(COc3cccc4cccnc34)o2)cc1,-1%,i,-7%,u,u,i
CC(C)/C=C(/C(=O)c1ccc(Cl)cc1Cl)n1cncn1,u,i,u,0%,-16%,i
Cc1c(-c2ccc(F)cc2)nc(N)c(C#N)c1-c1ccco1,u,i,-13%,13µM*,u,i
COCCNc1oc(/C=C/c2ccccc2)nc1C#N,15%,i,1%,0%,3%,i
O=C(N/N=C/c1cc(Cl)cc([N+](=O)[O-])c1O)c1cccc(S(=O)(=O)N2CCOCC2)c1,13%,u,0%,u,16µM*,u
CC1CCc2c(sc(NC(=O)CSc3nnc(-c4ccccc4)o3)c2C#N)C1 (stereo not given),15%,u,-82%,5%,2%,i
COC(=O)CC1Oc2ccc(F)cc2-n2cc(-c3ccc(Cl)cc3)nc21 (stereo not given),x,i,x,x,x,i
SMILES,MCF10A rerep,KB-V1 MDR tox,SW480 rereplic,HT1080 IDH1KD tx,HT1080NT lethal,KB-3-1 cytotox
Oc1cc2c(cc1O)[C@@H](c1ccccc1)CNCC2,18µM*,i,19%,u,u,i
COc1ccc(OC)c(Nc2nc(N)c([N+](=O)[O-])c(N3CCOCC3)n2)c1,u,u,9%,0%,-3%,i
CCCn1nnc(NC(=O)c2ccccc2Br)n1,18µM*,i,5.2µM*,4%,1%,i
CCc1nnc(NC(=O)c2ccc(S(=O)(=O)N3CCCC(C)C3)cc2)o1 (stereo not given),2%,u,u,u,u,u
CC1(C(=O)NCC2CC2)CCN1C(=O)C1(c2ccccc2)CC1 (stereo not given),x,i,x,5%,26%,i
CCCC1=Nc2cc(C(=O)NCCc3ccccc3)ccc2Sc2ccc(C)cc21,x,u,x,x,x,7.3µM*
O=C(N/N=C/c1ccc(O)cc1O)c1ccc(NC(=O)C2CCCCC2)cc1,u,i,16µM*,9.2µM*,u,u
COc1ccc(CN2CC[C@H]3C=CC[C@@H](C(=O)N4CCN(c5ccccc5)CC4)[C@H]3C2=O)cc1OC,x,i,x,x,x,i
O=S(=O)(Nc1ccc2oc(-c3ccccc3)nc2c1)c1ccccc1,21µM*,i,u,u,u,i
Cc1oc(-c2ccc(Cl)cc2)nc1CS(=O)CC(=O)NCc1ccccn1 (stereo not given),0%,u,-11%,-3%,3%,i
O=C(Nc1ccc(N2CCOCC2)cc1)Nc1ccc(Cl)c(Cl)c1,-5%,18µM*,0%,u,u,u
CCc1cc(C(=O)/C=C/c2cc3c(cc2C)OCCO3)c(O)cc1O,x,x,x,-66%,u,x
N#Cc1ccc(/C=C\c2nccc3c2[nH]c2ccccc23)cc1,u,i,2.1µM*,15µM*,29µM*,i
Cc1ccc(NC(=O)C2CCCN(S(=O)(=O)c3cccc4cccnc34)C2)c(C)c1 (stereo not given),x,i,x,x,x,i
O=C(Nc1ccc(F)c(Cl)c1)C1CCN(S(=O)(=O)c2ccc3[nH]c(=O)ccc3c2)CC1,x,u,x,x,x,i
CCOC(=O)c1ccc(NC(=O)Nc2nc3ccccc3s2)cc1,x,i,x,2%,-2%,i
